# What was measured:
# Test in all cases: DAPPL (digital affinity profiling via proximity ligation, sequencing); 10 mM Tris-HCl pH 7.5, 50 mM NaCl, 1 mM DTT, 4% glycerol, room temperature, 30 min; GST-TFs on glutathione beads, 16-mer random dsDNA library, 0.1% formaldehyde crosslink after washing; high values mean tight binding
# FEV = molecular target: T1, FEV (Homo sapiens, UniProt Q99581 1-238); settings: protein: recombinant; tags: N-terminal GST; dsDNA, one strand shown
# T1 sequence: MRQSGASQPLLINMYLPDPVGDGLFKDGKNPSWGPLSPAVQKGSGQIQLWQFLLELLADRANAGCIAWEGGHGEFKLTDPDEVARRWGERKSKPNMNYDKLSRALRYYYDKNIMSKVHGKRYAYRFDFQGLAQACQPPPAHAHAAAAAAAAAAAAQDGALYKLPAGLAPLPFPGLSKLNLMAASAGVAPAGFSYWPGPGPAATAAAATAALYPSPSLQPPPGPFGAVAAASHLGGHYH
# Summary of the method: (§1)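 Human transcription factors were made in yeast as GST fusions, captured on glutathione beads and barcoded with DNA. With a tag-only sample included, the pool was incubated with 200 nmole of a random double-stranded 16-mer DNA library in Tris/NaCl/DTT/glycerol buffer at room temperature for 30 min, then crosslinked with 0.1% formaldehyde after washing, ligated by proximity, amplified and sequenced. For binding signal, each hexamer's read frequency for a factor is divided by its frequency for the tag-only sample.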
# ETV5 = ETV5 (Homo sapiens, UniProt P41161 1-510); settings: protein: recombinant; tags: N-terminal GST; dsDNA, one strand shown
# Chain of ETV5 (P41161 whole entry): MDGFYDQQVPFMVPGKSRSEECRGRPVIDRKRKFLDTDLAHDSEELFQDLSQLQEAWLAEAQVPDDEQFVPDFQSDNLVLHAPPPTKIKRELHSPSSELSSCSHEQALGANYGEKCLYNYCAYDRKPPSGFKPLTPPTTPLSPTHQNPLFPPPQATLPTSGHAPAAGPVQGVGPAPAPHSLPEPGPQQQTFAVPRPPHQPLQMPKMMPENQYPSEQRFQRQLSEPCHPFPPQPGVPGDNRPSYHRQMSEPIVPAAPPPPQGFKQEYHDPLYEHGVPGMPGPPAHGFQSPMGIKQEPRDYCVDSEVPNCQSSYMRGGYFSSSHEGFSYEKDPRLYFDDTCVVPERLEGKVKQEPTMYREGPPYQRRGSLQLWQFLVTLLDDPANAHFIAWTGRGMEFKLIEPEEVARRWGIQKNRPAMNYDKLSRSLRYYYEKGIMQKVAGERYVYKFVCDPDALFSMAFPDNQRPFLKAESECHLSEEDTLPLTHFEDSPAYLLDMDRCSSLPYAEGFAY
# Summary of the method: as §1
# HSF1 = HSF1 (Homo sapiens, UniProt Q00613 1-529); settings: protein: recombinant; tags: N-terminal GST; chain copies: 3; dsDNA, one strand shown
# Chain of HSF1 (Q00613 whole entry): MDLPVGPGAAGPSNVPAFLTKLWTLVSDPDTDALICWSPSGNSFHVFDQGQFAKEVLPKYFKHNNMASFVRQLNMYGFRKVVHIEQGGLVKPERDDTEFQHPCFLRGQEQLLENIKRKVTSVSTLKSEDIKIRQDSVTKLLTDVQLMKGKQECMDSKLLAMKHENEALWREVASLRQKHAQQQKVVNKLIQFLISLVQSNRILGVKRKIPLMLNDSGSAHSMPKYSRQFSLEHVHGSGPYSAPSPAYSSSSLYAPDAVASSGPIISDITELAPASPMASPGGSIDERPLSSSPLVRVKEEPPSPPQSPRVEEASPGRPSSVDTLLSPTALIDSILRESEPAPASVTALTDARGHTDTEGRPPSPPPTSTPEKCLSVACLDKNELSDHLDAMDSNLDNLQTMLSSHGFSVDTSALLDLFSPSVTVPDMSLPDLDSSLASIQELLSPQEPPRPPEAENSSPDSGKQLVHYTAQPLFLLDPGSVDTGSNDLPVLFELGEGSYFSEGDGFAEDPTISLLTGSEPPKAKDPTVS
# Summary of the method: as §1
# SPIC = molecular target: T2, SPIC (Homo sapiens, UniProt Q8N5J4 1-248); settings: protein: recombinant; tags: N-terminal GST; dsDNA, one strand shown
# T2 sequence: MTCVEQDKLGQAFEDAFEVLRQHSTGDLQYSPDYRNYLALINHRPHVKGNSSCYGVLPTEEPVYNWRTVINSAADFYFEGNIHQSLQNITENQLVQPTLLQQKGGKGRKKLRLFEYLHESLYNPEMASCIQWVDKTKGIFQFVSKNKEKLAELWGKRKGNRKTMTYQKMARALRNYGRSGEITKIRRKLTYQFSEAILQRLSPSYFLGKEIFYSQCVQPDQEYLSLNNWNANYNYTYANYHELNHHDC
# Summary of the method: as §1
# ELF4 = ELF4 (Homo sapiens, UniProt Q99607 1-663); settings: protein: recombinant; tags: N-terminal GST; dsDNA, one strand shown
# Chain of ELF4 (Q99607 whole entry): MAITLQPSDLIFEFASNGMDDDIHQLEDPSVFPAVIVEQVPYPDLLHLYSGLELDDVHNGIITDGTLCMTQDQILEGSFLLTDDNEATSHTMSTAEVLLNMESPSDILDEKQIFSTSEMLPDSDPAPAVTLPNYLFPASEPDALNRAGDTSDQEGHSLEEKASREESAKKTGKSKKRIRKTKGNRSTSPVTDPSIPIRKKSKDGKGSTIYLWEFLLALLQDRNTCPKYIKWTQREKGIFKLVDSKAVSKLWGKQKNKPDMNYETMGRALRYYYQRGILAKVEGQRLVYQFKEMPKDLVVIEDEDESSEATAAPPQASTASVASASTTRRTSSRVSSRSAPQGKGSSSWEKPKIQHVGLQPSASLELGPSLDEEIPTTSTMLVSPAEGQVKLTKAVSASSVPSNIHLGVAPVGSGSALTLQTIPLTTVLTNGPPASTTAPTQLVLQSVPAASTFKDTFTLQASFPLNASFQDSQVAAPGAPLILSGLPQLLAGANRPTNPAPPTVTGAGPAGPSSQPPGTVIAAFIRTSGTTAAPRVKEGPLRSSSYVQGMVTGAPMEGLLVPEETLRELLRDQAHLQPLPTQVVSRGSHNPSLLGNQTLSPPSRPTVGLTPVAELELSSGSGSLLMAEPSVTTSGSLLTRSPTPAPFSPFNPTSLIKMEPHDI
# Summary of the method: as §1
# ELK4 = molecular target: T3, ELK4 (Homo sapiens, UniProt P28324-2 1-405); settings: protein: recombinant; tags: N-terminal GST; dsDNA, one strand shown
# T3 sequence: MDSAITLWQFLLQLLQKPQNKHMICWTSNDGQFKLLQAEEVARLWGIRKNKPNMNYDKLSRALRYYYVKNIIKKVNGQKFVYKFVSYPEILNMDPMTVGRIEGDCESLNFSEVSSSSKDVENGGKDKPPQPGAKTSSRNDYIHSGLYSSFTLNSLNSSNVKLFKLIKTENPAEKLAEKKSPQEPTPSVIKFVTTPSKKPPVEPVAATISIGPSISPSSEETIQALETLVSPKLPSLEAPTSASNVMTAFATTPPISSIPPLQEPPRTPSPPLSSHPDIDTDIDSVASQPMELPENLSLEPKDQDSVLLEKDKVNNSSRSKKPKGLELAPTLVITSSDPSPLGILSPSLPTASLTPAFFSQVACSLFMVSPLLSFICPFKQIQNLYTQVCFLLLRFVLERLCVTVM
# Summary of the method: as §1
# ETV2 = molecular target: T4, ETV2 (Homo sapiens, UniProt O00321 1-342); settings: protein: recombinant; tags: N-terminal GST; dsDNA, one strand shown
# T4 sequence: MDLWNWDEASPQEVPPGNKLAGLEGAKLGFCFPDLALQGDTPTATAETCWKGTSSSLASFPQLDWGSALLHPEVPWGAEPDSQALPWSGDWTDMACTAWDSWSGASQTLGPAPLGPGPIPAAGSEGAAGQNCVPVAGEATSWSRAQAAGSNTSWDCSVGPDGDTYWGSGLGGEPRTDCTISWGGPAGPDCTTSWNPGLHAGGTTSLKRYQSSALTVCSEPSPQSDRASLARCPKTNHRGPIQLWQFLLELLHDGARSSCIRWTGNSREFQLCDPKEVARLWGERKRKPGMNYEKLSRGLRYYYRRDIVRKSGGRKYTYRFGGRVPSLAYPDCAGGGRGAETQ
# Summary of the method: as §1
# ELF3 = molecular target: T5, ELF3 (Homo sapiens, UniProt P78545 1-371); settings: protein: recombinant; tags: N-terminal GST; dsDNA, one strand shown
# T5 sequence: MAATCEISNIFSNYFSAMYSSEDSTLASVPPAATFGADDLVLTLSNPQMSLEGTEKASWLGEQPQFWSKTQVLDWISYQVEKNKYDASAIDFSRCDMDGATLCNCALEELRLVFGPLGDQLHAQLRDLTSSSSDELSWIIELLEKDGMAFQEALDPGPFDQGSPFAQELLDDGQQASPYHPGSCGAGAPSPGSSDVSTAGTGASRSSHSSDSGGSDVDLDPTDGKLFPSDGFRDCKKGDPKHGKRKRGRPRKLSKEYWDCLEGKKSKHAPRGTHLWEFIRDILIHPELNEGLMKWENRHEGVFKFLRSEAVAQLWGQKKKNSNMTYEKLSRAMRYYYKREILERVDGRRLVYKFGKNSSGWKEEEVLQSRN
# Summary of the method: as §1
# CRX = CRX (Homo sapiens, UniProt O43186 1-299); settings: protein: recombinant; tags: N-terminal GST; dsDNA, one strand shown
# Chain of CRX (O43186 whole entry): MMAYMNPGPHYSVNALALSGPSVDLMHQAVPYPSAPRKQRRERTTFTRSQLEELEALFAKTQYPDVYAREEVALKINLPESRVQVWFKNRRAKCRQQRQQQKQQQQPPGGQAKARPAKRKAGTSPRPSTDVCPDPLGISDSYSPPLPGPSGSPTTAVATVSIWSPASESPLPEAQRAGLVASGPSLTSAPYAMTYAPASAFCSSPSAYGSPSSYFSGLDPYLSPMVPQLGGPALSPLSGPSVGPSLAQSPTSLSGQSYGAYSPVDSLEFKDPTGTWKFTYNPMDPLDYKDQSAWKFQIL
# Summary of the method: as §1
# ETV1 = ETV1 (Homo sapiens, UniProt P50549 1-477); settings: protein: recombinant; tags: N-terminal GST; dsDNA, one strand shown
# Chain of ETV1 (P50549 whole entry): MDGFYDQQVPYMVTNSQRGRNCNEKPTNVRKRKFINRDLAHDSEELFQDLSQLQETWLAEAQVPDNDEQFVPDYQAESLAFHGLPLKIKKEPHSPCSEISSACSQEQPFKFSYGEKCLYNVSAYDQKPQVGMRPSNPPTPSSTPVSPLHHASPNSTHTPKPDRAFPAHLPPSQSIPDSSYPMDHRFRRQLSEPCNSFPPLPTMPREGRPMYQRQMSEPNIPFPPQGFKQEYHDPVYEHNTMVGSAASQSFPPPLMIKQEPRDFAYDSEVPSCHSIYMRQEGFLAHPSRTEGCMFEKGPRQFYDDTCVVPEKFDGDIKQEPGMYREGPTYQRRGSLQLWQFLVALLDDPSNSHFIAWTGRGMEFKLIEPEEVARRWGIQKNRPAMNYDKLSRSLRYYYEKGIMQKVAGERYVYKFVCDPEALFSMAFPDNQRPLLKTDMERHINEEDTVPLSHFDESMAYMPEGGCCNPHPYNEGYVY
# Summary of the method: as §1
# ERF = molecular target: T6, ERF (Homo sapiens, UniProt P50548 1-548); settings: protein: recombinant; tags: N-terminal GST; dsDNA, one strand shown
# T6 sequence: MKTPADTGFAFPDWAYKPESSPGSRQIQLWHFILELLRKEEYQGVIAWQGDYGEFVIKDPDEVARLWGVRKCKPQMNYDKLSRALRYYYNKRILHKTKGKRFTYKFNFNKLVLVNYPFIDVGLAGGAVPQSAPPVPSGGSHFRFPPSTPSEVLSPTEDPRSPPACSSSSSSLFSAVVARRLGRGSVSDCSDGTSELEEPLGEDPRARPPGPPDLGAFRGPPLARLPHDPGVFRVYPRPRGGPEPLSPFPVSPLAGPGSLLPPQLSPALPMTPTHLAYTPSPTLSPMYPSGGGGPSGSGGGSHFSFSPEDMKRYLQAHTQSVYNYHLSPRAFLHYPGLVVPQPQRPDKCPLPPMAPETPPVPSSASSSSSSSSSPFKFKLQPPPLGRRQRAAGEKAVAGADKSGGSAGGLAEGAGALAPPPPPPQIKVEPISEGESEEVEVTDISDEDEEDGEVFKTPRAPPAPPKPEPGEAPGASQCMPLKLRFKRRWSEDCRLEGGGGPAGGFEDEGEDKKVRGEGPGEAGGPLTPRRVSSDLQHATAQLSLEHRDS
# Summary of the method: as §1
# ETV3L = molecular target: T7, ETV3L (Homo sapiens, UniProt Q6ZN32 1-361); settings: protein: recombinant; tags: N-terminal GST; dsDNA, one strand shown
# T7 sequence: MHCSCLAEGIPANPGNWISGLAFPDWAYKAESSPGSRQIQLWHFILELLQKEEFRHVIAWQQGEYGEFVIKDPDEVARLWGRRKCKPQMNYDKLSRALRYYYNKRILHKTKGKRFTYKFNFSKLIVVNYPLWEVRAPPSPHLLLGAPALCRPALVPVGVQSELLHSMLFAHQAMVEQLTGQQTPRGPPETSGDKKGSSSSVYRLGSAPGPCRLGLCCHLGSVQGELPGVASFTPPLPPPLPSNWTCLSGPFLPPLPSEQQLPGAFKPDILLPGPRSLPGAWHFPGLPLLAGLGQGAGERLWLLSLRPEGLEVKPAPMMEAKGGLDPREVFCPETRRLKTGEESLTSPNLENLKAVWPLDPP
# Summary of the method: as §1
# ETS2 = molecular target: T8, ETS2 (Homo sapiens, UniProt P15036 1-469); settings: protein: recombinant; tags: N-terminal GST; dsDNA, one strand shown
# T8 sequence: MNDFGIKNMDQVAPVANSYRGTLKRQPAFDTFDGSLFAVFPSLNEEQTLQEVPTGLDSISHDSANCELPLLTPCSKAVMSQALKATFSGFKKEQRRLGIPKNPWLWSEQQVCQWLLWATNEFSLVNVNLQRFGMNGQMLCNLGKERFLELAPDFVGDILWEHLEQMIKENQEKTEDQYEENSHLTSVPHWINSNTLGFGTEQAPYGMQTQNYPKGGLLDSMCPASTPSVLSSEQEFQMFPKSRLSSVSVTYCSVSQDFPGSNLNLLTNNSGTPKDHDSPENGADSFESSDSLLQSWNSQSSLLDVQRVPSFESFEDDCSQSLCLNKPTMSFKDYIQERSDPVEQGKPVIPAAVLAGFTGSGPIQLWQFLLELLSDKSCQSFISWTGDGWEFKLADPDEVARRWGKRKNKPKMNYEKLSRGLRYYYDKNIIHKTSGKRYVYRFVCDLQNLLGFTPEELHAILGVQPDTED
# Summary of the method: as §1
# SPDEF = molecular target: T9, SPDEF (Homo sapiens, UniProt O95238 1-335); settings: protein: recombinant; tags: N-terminal GST; dsDNA, one strand shown
# T9 sequence: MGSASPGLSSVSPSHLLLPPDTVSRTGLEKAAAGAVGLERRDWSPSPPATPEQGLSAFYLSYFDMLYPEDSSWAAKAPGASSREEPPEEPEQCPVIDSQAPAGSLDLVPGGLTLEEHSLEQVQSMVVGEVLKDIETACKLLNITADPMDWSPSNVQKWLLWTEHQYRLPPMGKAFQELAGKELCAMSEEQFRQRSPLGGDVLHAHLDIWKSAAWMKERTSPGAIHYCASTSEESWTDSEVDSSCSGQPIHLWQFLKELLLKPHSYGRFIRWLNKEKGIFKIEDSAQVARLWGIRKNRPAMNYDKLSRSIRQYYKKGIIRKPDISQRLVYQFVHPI
# Summary of the method: as §1
# ETV7 = molecular target: T10, ETV7 (Homo sapiens, UniProt Q9Y603 1-341); settings: protein: recombinant; tags: N-terminal GST; dsDNA, one strand shown
# T10 sequence: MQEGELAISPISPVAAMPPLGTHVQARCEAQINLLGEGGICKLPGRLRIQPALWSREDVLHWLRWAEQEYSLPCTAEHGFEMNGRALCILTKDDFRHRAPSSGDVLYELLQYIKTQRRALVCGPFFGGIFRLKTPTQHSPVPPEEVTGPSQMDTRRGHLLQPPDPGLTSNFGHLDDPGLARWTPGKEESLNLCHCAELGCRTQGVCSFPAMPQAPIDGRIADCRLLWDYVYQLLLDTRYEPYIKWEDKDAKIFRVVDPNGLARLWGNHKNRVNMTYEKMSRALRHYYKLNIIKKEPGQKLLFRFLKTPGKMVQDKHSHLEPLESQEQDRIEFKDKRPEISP
# Summary of the method: as §1
# ELF5 = molecular target: T11, ELF5 (Homo sapiens, UniProt Q9UKW6-2 1-255); settings: protein: recombinant; tags: N-terminal GST; dsDNA, one strand shown
# T11 sequence: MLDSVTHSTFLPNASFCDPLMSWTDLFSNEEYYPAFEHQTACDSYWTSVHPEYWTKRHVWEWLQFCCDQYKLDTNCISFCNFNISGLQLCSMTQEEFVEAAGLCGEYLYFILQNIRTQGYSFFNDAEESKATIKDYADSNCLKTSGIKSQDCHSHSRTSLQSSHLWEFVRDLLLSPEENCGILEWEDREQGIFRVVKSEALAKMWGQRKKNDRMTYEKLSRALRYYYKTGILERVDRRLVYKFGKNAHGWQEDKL
# Summary of the method: as §1
# ETV3 = molecular target: T12, ETV3 (Homo sapiens, UniProt P41162-2 1-143); settings: protein: recombinant; tags: N-terminal GST; dsDNA, one strand shown
# T12 sequence: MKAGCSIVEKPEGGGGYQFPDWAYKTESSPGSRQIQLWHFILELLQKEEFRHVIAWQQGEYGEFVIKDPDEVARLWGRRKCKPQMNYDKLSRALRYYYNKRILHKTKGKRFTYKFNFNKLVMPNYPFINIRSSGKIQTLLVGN
# Summary of the method: as §1
# ETV6 = ETV6 (Homo sapiens, UniProt P41212 1-452); settings: protein: recombinant; tags: N-terminal GST; dsDNA, one strand shown
# Chain of ETV6 (P41212 whole entry): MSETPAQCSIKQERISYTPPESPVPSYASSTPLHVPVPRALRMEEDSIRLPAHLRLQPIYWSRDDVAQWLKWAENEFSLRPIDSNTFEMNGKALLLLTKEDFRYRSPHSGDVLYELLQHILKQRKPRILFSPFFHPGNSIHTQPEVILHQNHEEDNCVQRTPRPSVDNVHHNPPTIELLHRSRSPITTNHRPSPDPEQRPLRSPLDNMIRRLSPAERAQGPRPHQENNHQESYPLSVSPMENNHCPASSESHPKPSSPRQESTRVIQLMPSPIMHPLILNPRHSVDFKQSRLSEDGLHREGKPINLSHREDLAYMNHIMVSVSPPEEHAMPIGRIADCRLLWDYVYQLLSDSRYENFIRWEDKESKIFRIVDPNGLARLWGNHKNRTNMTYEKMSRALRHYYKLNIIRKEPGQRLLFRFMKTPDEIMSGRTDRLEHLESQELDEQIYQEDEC
# Summary of the method: as §1
sequence,measurement,setting,value
GCCCTA,binding signal,FEV,"1.28 fold enrichment (6-mer frequency, TF over GST control)"
same,binding signal,ETV5,"1.16 fold enrichment (6-mer frequency, TF over GST control)"
same,binding signal,HSF1,"1.13 fold enrichment (6-mer frequency, TF over GST control)"
same,binding signal,SPIC,"1.18 fold enrichment (6-mer frequency, TF over GST control)"
same,binding signal,ELF4,"1.24 fold enrichment (6-mer frequency, TF over GST control)"
same,binding signal,ELK4,"1.24 fold enrichment (6-mer frequency, TF over GST control)"
same,binding signal,ETV2,"1.06 fold enrichment (6-mer frequency, TF over GST control)"
same,binding signal,ELF3,"1.19 fold enrichment (6-mer frequency, TF over GST control)"
same,binding signal,CRX,"1.27 fold enrichment (6-mer frequency, TF over GST control)"
same,binding signal,ETV1,"1.06 fold enrichment (6-mer frequency, TF over GST control)"
same,binding signal,ERF,"1.21 fold enrichment (6-mer frequency, TF over GST control)"
same,binding signal,ETV3L,"1.17 fold enrichment (6-mer frequency, TF over GST control)"
same,binding signal,ETS2,"1.22 fold enrichment (6-mer frequency, TF over GST control)"
same,binding signal,SPDEF,"1.21 fold enrichment (6-mer frequency, TF over GST control)"
same,binding signal,ETV7,"1.12 fold enrichment (6-mer frequency, TF over GST control)"
same,binding signal,ELF5,"1.11 fold enrichment (6-mer frequency, TF over GST control)"
same,binding signal,ETV3,"1.18 fold enrichment (6-mer frequency, TF over GST control)"
same,binding signal,ETV6,"1.17 fold enrichment (6-mer frequency, TF over GST control)"

# Reference: article PMC7862700, “An all-to-all approach to the identification of sequence-specific readers for epigenetic DNA modifications on cytosine”
